Assay [1] in a line: ATG_TAL_CIS: Attagene CIS-FACTORIAL HepG2 Assay for human TAL Basal Promoter (AID 2282966; active = hit-call score of the fitted dose curve at least 0.9, where 1 is the maximum; inactive = score below 0.9;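 also: background control endpoint measuring basal TAL promoter reporter mRNA not a specific factor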). The settings on record: HepG2 Attagene cis-factorial TAL promoter reporter; actives raise or lower the signal. The essentials: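 Steps: transfect HepG2 with multiple reporter transcription units; dose 24 h; isolate RNA, reverse-transcribe, PCR-amplify, label with 6-FAM, digest with HpaI; resolve by capillary electrophoresis. Bidirectional fitting against DMSO baseline.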

Assay [2] in a line: ATG_TGFb_CIS: Attagene CIS-FACTORIAL HepG2 Assay for human Transforming Growth Factor (TGF) (AID 2282967; active = hit-call score of the fitted dose curve at least 0.9, where 1 is the maximum; inactive = score below 0.9). Conditions: HepG2 Attagene CIS TGFb reporter, mRNA transcription; actives raise or lower the signal. The essentials:
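Liver HepG2 line, cis-factorial reporter panel, 24 h dosing. Quantitation: RT-PCR products labeled with 6-FAM, cut with HpaI, resolved by capillary electrophoresis; DMSO-referenced bidirectional analysis.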

Assay [3] in a line: ATG_VDRE_CIS: Attagene CIS-FACTORIAL HepG2 Assay for human Vitamin D Receptor Element (VDRE) (AID 2282968; active = hit-call score of the fitted dose curve at least 0.9, where 1 is the maximum; inactive = score below 0.9). Conditions: HepG2 VDRE cis-reporter transcription, actives raise or lower the signal. The essentials:
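Transiently transfected HepG2 cells carrying cis-regulated reporter transcription units were exposed for 24 h. Reporter mRNA was measured by RT-PCR with fluorescent labelling and capillary electrophoresis, and fitted in both directions against DMSO.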

Assay [4] has as its target Nuclear receptor subfamily 1 group I member 3 (Homo sapiens) (UniProt Q14994). Description: ATG_CAR_TRANS: Attagene TRANS-FACTORIAL HepG2 Assay for human Constitutive Androstane Receptor (CAR) (AID 2282969).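 Also: activators raise reporter mRNA above DMSO so AC50 marks induction.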 Conditions: HepG2 Attagene TRANS-FACTORIAL CAR reporter. The essentials:
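HepG2 cells transiently transfected with GAL4-UAS reporter units; TRANS format reads activity of exogenous chimeric NR-Gal4 protein. After 24 h dosing, reporter mRNA quantified by RT-PCR, 6-FAM labelling and capillary electrophoresis; gain of signal fitted against DMSO.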

The target in assay [5] is X-box-binding protein 1 (Homo sapiens) (UniProt P17861). As to the kind of experiment: ATG_Xbp1_CIS: Attagene CIS-FACTORIAL HepG2 Assay for human X-box Binding Protein 1 (XBP1) (AID 2282972; active = hit-call score of the fitted dose curve at least 0.9, where 1 is the maximum; inactive = score below 0.9). Conditions: HepG2 XBP1 cis-element reporter, Attagene multiplex; actives raise or lower the signal. The essentials:
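HepG2, transient MRTU transfection (cis-promoter driven), 24 h compound exposure. Total RNA → oligo(dT) RT → PCR → 6-FAM labeling → HpaI cut → CE. Bidirectional fit vs DMSO.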

Assay [6] addresses Hepatocyte nuclear factor 4-alpha (Homo sapiens) (UniProt P41235). As to the kind of experiment: ATG_HNF4a_TRANS: Attagene TRANS-FACTORIAL HepG2 Assay for human Hepatocyte Nuclear Factor 4 alpha (HNF4a) (AID 2282982). The settings on record: HepG2 HNF4a transactivation reporter, mRNA readout. The essentials:
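HepG2 cells transiently transfected with HNF4a-Gal4 chimera and GAL4-UAS reporter units, dosed for 24 h. Reporter mRNA measured by RT-PCR, fluorescent primer extension and capillary electrophoresis; gain-of-signal fitted relative to DMSO.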

The nature of assay [7]: ATG_M_06_TRANS: Attagene TRANS-FACTORIAL HepG2 Assay for M06 Transcription Factor (Internal Marker) (AID 2282983).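 Also: reporter transcript level by RT-PCR then capillary electrophoresis fluorescence.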 Conditions: HepG2 Attagene TRANS M06 internal marker reporter. The essentials:
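Internal-marker background readout from a multiplexed TRANS reporter system in HepG2; 24 h dosing; mRNA induction quantified by RT-PCR plus capillary electrophoresis fluorescence; DMSO as negative control and baseline.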

A short description of assay [8]: ATG_M_32_TRANS: Attagene TRANS-FACTORIAL HepG2 Assay for M32 Transcription Factor (Internal Marker) (AID 2282984).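 Also: transcript level of a background control reporter unit measured by RT-PCR and capillary electrophoresis.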 The settings on record: HepG2 Attagene TRANS M32 internal marker reporter. The essentials: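 HepG2 cells transiently transfected with GAL4-UAS reporter units, dosed for 24 hours. Reporter mRNA quantified by RT-PCR, 6-FAM labelling, HpaI digestion and capillary electrophoresis; internal-marker signal fitted upward relative to DMSO.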

For assay [9], the target named is Nuclear receptor subfamily 4 group A member 2 (Homo sapiens) (UniProt P43354). Description: ATG_NURR1_TRANS: Attagene TRANS-FACTORIAL HepG2 Assay for human Nuclear Receptor Related Protein 1 (NURR1) (AID 2282985). The settings on record: HepG2 Attagene TRANS reporter, mRNA readout. The essentials: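 HepG2 cells transiently transfected with NURR1-Gal4 chimera and GAL4-UAS reporter units; after 24 hr compound exposure, reporter mRNA quantified by RT-PCR and capillary electrophoresis; gain of signal fitted against DMSO.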
Chain of Nuclear receptor subfamily 4 group A member 2 (Homo sapiens) (P43354 whole entry, looked up, the tested form may be a part): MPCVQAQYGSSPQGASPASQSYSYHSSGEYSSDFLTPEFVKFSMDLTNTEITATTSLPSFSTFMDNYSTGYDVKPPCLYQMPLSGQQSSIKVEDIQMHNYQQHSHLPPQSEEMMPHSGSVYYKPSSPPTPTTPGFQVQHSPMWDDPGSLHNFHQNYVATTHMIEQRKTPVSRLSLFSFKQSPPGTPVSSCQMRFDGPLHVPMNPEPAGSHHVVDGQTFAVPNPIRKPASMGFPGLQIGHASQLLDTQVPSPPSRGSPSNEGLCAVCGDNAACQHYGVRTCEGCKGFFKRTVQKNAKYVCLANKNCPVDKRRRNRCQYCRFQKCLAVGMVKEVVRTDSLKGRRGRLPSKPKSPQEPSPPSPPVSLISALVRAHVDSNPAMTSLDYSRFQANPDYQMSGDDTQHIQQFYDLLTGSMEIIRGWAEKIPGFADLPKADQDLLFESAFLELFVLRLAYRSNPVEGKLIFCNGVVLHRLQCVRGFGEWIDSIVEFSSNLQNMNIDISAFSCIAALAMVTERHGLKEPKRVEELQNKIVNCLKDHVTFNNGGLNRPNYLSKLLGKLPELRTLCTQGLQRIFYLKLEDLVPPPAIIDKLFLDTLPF

Assay [10] addresses Nuclear respiratory factor 1 (Homo sapiens) (UniProt Q16656). Description: ATG_NRF1_CIS: Attagene CIS-FACTORIAL HepG2 Assay for human Nuclear Respiratory Factor 1 (NRF1) Orphan Gene (AID 2282987; active = hit-call score of the fitted dose curve at least 0.9, where 1 is the maximum; inactive = score below 0.9). The settings on record: HepG2 NRF1 cis-element reporter, Attagene multiplex; actives raise or lower the signal. The essentials: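 Transcriptional reporter readout, one component of a 52-endpoint multiplexed HepG2 panel. Exposure 24 h; mRNA detected via RT-PCR and fluorescent capillary electrophoresis; fitting in both directions against DMSO.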

Assay [11] addresses Glucocorticoid receptor (Homo sapiens) (UniProt P04150). As to the kind of experiment: ATG_GR_TRANS: Attagene TRANS-FACTORIAL HepG2 Assay for human Glucocorticoid Receptor (GR) (AID 2282978).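 Also: activators score as hits since higher reporter transcript over DMSO is fitted.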 Conditions: HepG2 Attagene TRANS GR reporter, mRNA transcription. The essentials: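 Measurement of GAL4-UAS-driven reporter mRNA in human HepG2 liver cells 24 h post-dosing, using RT-PCR with fluorescent labelling and capillary electrophoresis; the transfected constructs report exogenous NR-GAL4 chimera activity, fitted upward against DMSO.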

For assay [12], the target named is Transcriptional activator Myb (Homo sapiens) (UniProt P10242). As to the kind of experiment: ATG_Myb_CIS: Attagene CIS-FACTORIAL HepG2 Assay for human Myeloblastosis (Myb) Proto-Oncogene Transcription Factor (AID 2282986; active = hit-call score of the fitted dose curve at least 0.9, where 1 is the maximum; inactive = score below 0.9). Conditions: HepG2 Attagene CIS-FACTORIAL Myb reporter transcription; actives raise or lower the signal. The essentials: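 Fluorescence signals from capillary electrophoresis of RT-PCR-amplified reporter cDNA give the read-out. Cells: HepG2 transfected with multiple cis-regulated reporter units. Exposure lasts 24 hours; DMSO defines baseline for gain or loss of signal.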
Chain of Transcriptional activator Myb (Homo sapiens) (P10242 whole entry, looked up): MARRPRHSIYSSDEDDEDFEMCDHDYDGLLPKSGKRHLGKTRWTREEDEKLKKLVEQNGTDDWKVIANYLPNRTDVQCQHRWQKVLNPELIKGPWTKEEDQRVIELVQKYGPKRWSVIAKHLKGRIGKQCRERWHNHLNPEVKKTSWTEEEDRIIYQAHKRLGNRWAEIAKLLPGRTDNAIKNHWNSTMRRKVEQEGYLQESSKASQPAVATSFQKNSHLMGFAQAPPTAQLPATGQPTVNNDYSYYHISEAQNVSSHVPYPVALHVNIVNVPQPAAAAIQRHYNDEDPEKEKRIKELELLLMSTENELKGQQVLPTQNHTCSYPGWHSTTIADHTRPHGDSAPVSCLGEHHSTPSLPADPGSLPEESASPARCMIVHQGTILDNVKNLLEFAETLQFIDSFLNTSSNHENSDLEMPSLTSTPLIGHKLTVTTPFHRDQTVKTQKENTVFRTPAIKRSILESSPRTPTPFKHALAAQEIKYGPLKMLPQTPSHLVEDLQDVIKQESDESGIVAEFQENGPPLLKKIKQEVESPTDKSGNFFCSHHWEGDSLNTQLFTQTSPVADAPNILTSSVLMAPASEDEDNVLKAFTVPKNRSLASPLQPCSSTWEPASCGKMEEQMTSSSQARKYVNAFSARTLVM

In assay [13] the target is Steroid hormone receptor ERR1 (Homo sapiens) (UniProt P11474). As to the kind of experiment: ATG_ERRa_TRANS: Attagene TRANS-FACTORIAL HepG2 Assay for human Estrogen-Related Receptor alpha (ERRa) (AID 2282971). The settings on record: HepG2 Attagene TRANS reporter, ERRa transactivation. The essentials: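 Signal gain relative to DMSO for an ERRa-Gal4 chimeric receptor, read as reporter mRNA by RT-PCR/capillary electrophoresis. Human HepG2 liver cells, transient multiplex reporter transfection, 24 h chemical exposure.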

Assay [14] can be described thus: ATG_M_19_TRANS: Attagene TRANS-FACTORIAL HepG2 Assay for M19 Transcription Factor (Internal Marker) (AID 2282974). Conditions: HepG2 Attagene TRANS-FACTORIAL M19 internal marker reporter. The essentials: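 Measured here: internal-marker reporter transcript from HepG2 cells transfected with MRTUs, harvested at 24 h. cDNA PCR products were 6-FAM labelled by primer extension, cut with HpaI for 2 h at 37 C, and resolved by CE.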

Assay [15] is described as follows: ATG_GAL4_TRANS: Attagene TRANS-FACTORIAL HepG2 Assay for GAL4 (Internal Marker) (AID 2282976). Conditions: HepG2 Attagene TRANS GAL4 internal marker reporter. The essentials:
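Liver HepG2 line bearing multiplexed GAL4-UAS reporter constructs; 24 h chemical treatment. Transcripts were quantified as fluorescent fragments on capillary electrophoresis after RT-PCR and HpaI cut, with activity fitted upward from DMSO.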

The target of assay [16] is Bile acid receptor (Homo sapiens) (UniProt Q96RI1). Description: ATG_FXR_TRANS: Attagene TRANS-FACTORIAL HepG2 Assay for Farnesoid X Receptor (FXR) (AID 2282979).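 Also: hits raise reporter mRNA above DMSO so AC50 marks FXR activation.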 Conditions: HepG2 Attagene TRANS FXR-GAL4 reporter transcription. The essentials: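 After 24 h chemical treatment of transfected HepG2 cells, GAL4-UAS reporter transcripts driven by an exogenous FXR-GAL4 fusion were measured by RT-PCR and capillary electrophoresis. Increases over DMSO were fitted.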
Chain of Bile acid receptor (Homo sapiens) (Q96RI1 whole entry, looked up, the tested form may be a part): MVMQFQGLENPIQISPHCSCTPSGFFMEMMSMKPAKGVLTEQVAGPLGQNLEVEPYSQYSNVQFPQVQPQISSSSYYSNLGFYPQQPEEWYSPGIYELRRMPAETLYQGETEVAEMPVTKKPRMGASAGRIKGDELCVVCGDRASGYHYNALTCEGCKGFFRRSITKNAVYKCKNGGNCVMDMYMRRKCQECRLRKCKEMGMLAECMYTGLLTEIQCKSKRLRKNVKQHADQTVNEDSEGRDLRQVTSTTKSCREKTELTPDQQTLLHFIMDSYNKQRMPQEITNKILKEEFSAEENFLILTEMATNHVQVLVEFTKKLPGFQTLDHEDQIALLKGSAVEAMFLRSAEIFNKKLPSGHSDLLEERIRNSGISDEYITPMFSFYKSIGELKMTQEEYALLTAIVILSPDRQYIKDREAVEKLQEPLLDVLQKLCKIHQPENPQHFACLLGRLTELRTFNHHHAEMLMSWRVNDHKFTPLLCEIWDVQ

The target of assay [17] is Oxysterols receptor LXR-beta (Homo sapiens) (UniProt P55055). As to the kind of experiment: ATG_LXRb_TRANS: Attagene TRANS-FACTORIAL HepG2 Assay for human Liver X Receptor beta (LXRb) (AID 2282981). The settings on record: HepG2 Attagene TRANS GAL4-LXRb reporter, mRNA. The essentials: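 HepG2 cells transiently transfected with GAL4-UAS reporter units for chimeric NR-Gal4 proteins, dosed for 24 h. Reporter transcripts measured by RT-PCR and capillary electrophoresis; gain-of-signal fitting relative to DMSO.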

The target in assay [18] is Estrogen receptor (Homo sapiens) (UniProt P03372). Description: ATG_ERa_TRANS: Attagene TRANS-FACTORIAL HepG2 Assay for human Estrogen Receptor alpha (ERa) (AID 2282970). Conditions: HepG2 Attagene TRANS ERa GAL4 reporter, mRNA. The essentials: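 Multiplexed cell-based reporter format in HepG2: chimeric ERa-Gal4 protein drives GAL4-UAS reporter transcription. Fluorescent reporter mRNA quantified by capillary electrophoresis 24 hours after dosing; endpoint fitted as signal gain against DMSO.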
Chain of Estrogen receptor (Homo sapiens) (P03372 whole entry, looked up, the tested form may be a part): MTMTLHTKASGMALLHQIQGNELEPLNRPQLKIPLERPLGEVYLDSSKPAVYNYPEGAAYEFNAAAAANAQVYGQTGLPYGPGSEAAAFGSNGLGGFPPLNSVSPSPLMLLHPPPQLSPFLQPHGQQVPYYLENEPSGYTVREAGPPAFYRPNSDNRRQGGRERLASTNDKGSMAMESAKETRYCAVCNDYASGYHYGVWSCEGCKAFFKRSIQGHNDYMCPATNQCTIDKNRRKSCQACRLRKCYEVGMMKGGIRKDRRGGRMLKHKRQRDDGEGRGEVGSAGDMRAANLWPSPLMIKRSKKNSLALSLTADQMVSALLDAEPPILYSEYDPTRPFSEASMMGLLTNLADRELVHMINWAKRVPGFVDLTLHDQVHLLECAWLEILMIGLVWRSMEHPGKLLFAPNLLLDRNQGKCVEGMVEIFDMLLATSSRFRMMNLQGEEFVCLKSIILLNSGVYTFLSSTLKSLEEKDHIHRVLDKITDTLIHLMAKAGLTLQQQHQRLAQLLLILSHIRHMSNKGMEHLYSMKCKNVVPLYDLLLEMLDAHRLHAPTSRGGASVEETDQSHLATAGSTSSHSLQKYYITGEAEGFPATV

The target in assay [19] is Estrogen-related receptor gamma (Homo sapiens) (UniProt P62508). Description: ATG_ERRg_TRANS: Attagene TRANS-FACTORIAL HepG2 Assay for human Estrogen-Related Receptor gamma (ERRg) (AID 2282977).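 Also: hits increase reporter signal over DMSO so potencies reflect activators.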 The settings on record: HepG2 Attagene TRANS reporter, ERRg transactivation. The essentials:
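HepG2 cells transiently transfected with multiplexed GAL4-UAS reporter units driven by chimeric NR-Gal4 proteins; 24 h exposure. Reporter mRNA quantified by RT-PCR, fluorescent labelling, HpaI digestion and capillary electrophoresis; gain of signal vs DMSO.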

Assay [20] deals with Oxysterols receptor LXR-alpha (Homo sapiens) (UniProt Q13133). As to the kind of experiment: ATG_LXRa_TRANS: Attagene TRANS-FACTORIAL HepG2 Assay for human Liver X Receptor alpha (LXRa) (AID 2282980). The settings on record: HepG2 Attagene TRANS reporter, LXRa transactivation. The essentials:
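In this multiplexed TRANS system, compounds act on HepG2 cells carrying GAL4-UAS reporter units and a receptor-GAL4 fusion for 24 h. Induced reporter RNA is amplified, fluorescently labelled and sized by capillary electrophoresis, with DMSO as baseline.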

Results filed as inconclusive are left out. Active and inactive are the calls of the source. The calls were made as follows, unless noted: active = hit-call score of the fitted dose curve at least 0.9, where 1 is the maximum; inconclusive = response in the unintended direction; inactive = score below 0.9.

Chain of Nuclear respiratory factor 1 (Homo sapiens) (Q16656 whole entry, looked up): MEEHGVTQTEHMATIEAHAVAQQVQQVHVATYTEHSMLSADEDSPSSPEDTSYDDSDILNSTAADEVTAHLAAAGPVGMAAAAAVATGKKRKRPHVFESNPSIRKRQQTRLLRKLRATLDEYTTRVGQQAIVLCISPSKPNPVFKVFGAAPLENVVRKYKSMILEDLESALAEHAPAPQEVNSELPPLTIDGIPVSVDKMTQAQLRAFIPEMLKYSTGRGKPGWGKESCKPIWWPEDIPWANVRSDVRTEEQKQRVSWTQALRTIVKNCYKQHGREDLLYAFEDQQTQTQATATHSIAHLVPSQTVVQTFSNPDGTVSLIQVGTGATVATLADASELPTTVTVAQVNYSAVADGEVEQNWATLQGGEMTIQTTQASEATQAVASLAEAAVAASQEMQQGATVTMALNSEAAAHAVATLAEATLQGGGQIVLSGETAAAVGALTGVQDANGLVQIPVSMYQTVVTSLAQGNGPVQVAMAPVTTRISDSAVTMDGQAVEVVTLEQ
Chain of X-box-binding protein 1 (Homo sapiens) (P17861 whole entry, looked up): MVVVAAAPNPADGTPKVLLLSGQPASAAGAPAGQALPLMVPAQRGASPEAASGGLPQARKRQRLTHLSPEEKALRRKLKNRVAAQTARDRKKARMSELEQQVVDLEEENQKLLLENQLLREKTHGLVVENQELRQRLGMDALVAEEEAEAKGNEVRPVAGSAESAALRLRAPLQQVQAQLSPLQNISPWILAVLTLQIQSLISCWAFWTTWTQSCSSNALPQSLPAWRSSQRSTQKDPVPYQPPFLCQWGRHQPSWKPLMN
Chain of Nuclear receptor subfamily 1 group I member 3 (Homo sapiens) (Q14994 whole entry, looked up, the tested form may be a part): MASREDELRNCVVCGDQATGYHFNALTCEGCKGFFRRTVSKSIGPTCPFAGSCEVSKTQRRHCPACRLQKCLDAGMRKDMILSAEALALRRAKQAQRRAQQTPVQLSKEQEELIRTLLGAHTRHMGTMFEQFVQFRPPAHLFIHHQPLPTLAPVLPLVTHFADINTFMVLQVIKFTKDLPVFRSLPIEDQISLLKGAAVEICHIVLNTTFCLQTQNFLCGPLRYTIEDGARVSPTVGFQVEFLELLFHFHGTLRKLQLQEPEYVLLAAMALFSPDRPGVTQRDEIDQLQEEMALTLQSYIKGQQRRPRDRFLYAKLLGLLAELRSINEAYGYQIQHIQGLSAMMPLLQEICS
Chain of Glucocorticoid receptor (Homo sapiens) (P04150 whole entry, looked up, the tested form may be a part): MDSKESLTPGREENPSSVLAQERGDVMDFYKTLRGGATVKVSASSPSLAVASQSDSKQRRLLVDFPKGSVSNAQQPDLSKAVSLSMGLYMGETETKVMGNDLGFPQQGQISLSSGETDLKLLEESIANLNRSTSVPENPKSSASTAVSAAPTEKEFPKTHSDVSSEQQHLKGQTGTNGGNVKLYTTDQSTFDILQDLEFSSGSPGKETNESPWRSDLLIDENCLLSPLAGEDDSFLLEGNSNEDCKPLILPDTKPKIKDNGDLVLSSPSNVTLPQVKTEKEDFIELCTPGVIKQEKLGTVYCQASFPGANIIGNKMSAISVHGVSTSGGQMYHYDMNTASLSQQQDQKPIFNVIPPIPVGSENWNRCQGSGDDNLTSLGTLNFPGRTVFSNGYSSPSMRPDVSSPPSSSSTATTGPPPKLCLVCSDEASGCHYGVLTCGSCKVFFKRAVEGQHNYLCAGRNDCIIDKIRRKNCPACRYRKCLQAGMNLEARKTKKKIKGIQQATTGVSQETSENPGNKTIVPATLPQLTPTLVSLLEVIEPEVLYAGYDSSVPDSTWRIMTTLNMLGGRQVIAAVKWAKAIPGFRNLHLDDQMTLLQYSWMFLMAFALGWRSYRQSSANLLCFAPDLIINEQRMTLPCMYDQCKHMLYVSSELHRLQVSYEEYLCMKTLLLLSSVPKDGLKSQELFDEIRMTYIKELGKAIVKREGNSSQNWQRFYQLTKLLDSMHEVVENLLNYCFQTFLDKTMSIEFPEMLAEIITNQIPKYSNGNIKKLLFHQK
Chain of Hepatocyte nuclear factor 4-alpha (Homo sapiens) (P41235 whole entry, looked up, the tested form may be a part): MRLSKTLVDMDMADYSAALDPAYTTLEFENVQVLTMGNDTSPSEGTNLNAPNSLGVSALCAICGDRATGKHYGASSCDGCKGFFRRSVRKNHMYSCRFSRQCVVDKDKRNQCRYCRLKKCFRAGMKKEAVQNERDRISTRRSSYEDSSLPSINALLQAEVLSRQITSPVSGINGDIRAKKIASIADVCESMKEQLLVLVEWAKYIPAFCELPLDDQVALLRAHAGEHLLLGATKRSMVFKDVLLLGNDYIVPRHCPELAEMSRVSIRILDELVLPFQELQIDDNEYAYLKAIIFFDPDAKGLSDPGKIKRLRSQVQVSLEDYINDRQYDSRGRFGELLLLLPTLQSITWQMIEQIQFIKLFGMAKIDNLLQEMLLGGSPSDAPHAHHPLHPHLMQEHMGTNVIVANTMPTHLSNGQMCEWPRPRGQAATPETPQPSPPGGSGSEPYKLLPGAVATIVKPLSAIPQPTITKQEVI

For the compound `O=CCc1ccccc1`, the result in assay [1], in [2], in [3], in assay [4], in assay [5] and in assay [6] was inactive. Also, the compound was classed as inactive in assay [7], in assay [8], in assay [9] and in assay [10].

As for `c1ccc(CN(Cc2ccccc2)Cc2ccccc2)cc1`, the outcome in [1], in assay [2], in [3], in assay [4], in assay [5] and in assay [11] was inactive. Moreover, the compound was called inactive in [7], in assay [9], in [12] and in assay [10].

On to `C1=CC2C3C=CC(C3)C2C1` (stereo not given), for which the compound was called inactive in assay [1], in assay [2], in assay [3], in assay [13], in assay [5] and in [14]. Besides, the call in [15], in [11], in [16], in [17], in assay [7] and in [9] was inactive. Also, in assay [10], the call was inactive.

`CCN(CCN)c1cccc(C)c1`: the outcome in assay [1], in [2], in [18], in assay [5], in assay [19] and in assay [6] was inactive. The compound was called inactive in [7], in assay [8], in assay [9] and in [10]. Further, the half-maximal activity concentration (AC50) (in general, the midpoint of the concentration-response curve, whichever way the signal moves) in [3] is 72.4 µM (active).

Regarding `CC1(C)CCC[C@]2(C)[C@H]3CCO[C@]3(C)CC[C@@H]12`, the call in [1], in assay [2], in assay [3], in assay [4], in [5] and in assay [15] was inactive. Besides, the compound was called inactive in [20], in [7], in [8], in [12] and in assay [10].

The record behind these values is PubChem BioAssay (EPA / NIEHS).
